# PMC7862700, “An all-to-all approach to the identification of sequence-specific readers for epigenetic DNA modifications on cytosine”
# Legend:
# Experiment in all cases: DAPPL (digital affinity profiling via proximity ligation, sequencing); 10 mM Tris-HCl pH 7.5, 50 mM NaCl, 1 mM DTT, 4% glycerol, room temperature, 30 min; GST-TFs on glutathione beads, 16-mer random dsDNA library, 0.1% formaldehyde crosslink after washing; high values mean tight binding
# FEV = molecular target: T1, FEV (Homo sapiens, UniProt Q99581 1-238); conditions: protein: recombinant; tags: N-terminal GST; dsDNA, one strand shown
# T1 sequence: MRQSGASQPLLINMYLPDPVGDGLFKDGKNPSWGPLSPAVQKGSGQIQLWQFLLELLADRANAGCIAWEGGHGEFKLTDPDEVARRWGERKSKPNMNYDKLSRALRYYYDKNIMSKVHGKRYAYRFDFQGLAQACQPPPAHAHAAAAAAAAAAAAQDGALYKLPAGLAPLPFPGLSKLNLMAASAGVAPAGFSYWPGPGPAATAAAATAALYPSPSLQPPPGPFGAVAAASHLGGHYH
# How it was run: (§1)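 The binding signal reported is, for every hexamer, its read frequency for a factor over its read frequency for the tag-only sample. Reads came from pools of yeast-expressed, GST-fused human transcription factors on glutathione beads, barcoded with DNA and mixed with that sample, which were incubated with 200 nmole of a random double-stranded 16-mer DNA library in Tris/NaCl/DTT/glycerol buffer at room temperature for 30 min. After washing, the pools were crosslinked with 0.1% formaldehyde, proximity-ligated with BsaI/T4 ligase for 1 h at 37 °C, PCR-amplified and sequenced on an Illumina NextSeq500.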
# ETV5 = ETV5 (Homo sapiens, UniProt P41161 1-510); conditions: protein: recombinant; tags: N-terminal GST; dsDNA, one strand shown
# Chain of ETV5 (P41161 whole entry): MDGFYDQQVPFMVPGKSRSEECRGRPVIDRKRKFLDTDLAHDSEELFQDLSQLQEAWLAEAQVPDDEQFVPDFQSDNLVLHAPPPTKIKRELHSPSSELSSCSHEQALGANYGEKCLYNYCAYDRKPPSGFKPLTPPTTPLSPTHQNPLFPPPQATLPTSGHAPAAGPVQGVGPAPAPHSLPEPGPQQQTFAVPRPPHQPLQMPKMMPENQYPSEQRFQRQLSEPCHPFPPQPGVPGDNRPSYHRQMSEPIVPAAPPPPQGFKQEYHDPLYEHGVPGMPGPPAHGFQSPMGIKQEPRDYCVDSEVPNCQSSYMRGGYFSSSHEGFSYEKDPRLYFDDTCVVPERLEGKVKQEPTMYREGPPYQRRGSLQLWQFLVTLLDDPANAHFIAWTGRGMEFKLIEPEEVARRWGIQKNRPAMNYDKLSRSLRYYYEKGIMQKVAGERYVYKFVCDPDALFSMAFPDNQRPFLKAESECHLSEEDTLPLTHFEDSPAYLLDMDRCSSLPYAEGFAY
# How it was run: as §1
# HSF1 = HSF1 (Homo sapiens, UniProt Q00613 1-529); conditions: protein: recombinant; tags: N-terminal GST; chain copies: 3; dsDNA, one strand shown
# Chain of HSF1 (Q00613 whole entry): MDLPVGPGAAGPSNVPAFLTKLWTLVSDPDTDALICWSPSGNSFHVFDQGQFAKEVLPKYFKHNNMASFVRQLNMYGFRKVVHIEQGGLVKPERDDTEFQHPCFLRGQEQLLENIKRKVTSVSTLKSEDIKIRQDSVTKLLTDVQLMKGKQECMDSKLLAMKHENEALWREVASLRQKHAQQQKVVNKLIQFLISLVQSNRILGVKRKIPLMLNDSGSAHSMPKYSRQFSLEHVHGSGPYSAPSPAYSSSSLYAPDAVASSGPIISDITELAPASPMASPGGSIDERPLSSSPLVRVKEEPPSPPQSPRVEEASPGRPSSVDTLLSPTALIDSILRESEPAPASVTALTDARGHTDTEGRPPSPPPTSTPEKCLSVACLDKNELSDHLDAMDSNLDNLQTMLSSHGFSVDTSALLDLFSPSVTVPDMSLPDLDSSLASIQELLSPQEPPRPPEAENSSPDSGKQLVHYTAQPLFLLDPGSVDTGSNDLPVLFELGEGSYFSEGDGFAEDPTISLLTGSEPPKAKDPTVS
# How it was run: as §1
# SPIC = molecular target: T2, SPIC (Homo sapiens, UniProt Q8N5J4 1-248); conditions: protein: recombinant; tags: N-terminal GST; dsDNA, one strand shown
# T2 sequence: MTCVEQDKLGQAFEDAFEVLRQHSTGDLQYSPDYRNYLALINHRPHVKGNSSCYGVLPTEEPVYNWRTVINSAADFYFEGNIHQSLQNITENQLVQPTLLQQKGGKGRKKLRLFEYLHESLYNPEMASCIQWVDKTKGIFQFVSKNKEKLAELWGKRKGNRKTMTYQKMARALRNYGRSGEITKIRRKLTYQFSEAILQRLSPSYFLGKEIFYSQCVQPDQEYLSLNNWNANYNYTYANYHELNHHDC
# How it was run: as §1
# ELF4 = ELF4 (Homo sapiens, UniProt Q99607 1-663); conditions: protein: recombinant; tags: N-terminal GST; dsDNA, one strand shown
# Chain of ELF4 (Q99607 whole entry): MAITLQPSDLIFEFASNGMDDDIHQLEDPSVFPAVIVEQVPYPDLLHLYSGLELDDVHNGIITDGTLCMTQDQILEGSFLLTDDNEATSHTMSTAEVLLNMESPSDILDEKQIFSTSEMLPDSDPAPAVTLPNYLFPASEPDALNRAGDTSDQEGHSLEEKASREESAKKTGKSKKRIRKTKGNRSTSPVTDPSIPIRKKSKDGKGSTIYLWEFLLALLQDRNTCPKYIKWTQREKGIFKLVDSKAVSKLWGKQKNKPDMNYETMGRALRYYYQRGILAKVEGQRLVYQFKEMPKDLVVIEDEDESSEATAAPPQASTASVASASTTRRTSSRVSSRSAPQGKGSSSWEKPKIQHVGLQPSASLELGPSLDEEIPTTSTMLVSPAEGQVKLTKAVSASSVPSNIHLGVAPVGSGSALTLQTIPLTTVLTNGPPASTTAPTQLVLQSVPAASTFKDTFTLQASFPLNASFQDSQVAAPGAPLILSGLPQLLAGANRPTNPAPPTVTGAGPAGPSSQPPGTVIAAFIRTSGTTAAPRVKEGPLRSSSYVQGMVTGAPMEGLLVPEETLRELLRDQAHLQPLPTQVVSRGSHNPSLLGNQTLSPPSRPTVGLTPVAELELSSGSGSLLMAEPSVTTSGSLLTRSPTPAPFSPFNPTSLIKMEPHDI
# How it was run: as §1
# ELK4 = molecular target: T3, ELK4 (Homo sapiens, UniProt P28324-2 1-405); conditions: protein: recombinant; tags: N-terminal GST; dsDNA, one strand shown
# T3 sequence: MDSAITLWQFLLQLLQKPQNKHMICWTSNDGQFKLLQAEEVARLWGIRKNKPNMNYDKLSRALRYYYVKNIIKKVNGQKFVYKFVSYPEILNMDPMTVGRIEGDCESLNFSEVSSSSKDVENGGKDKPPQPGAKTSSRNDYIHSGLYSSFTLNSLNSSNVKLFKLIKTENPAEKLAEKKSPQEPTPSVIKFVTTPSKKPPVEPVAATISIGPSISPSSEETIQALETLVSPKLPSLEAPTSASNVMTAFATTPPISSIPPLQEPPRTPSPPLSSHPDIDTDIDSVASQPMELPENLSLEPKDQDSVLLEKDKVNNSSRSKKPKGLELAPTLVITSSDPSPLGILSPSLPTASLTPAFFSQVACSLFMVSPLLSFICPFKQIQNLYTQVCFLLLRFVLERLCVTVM
# How it was run: as §1
# ETV2 = molecular target: T4, ETV2 (Homo sapiens, UniProt O00321 1-342); conditions: protein: recombinant; tags: N-terminal GST; dsDNA, one strand shown
# T4 sequence: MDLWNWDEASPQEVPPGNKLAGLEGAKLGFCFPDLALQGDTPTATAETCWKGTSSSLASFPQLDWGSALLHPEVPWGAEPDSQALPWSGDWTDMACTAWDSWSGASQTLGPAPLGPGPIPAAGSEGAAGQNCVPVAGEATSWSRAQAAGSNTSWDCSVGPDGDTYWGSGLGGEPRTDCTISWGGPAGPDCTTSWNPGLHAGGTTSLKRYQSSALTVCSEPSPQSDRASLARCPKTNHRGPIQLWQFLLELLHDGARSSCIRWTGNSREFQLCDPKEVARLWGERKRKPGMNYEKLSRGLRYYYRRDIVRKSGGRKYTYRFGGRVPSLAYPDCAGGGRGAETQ
# How it was run: as §1
# ELF3 = molecular target: T5, ELF3 (Homo sapiens, UniProt P78545 1-371); conditions: protein: recombinant; tags: N-terminal GST; dsDNA, one strand shown
# T5 sequence: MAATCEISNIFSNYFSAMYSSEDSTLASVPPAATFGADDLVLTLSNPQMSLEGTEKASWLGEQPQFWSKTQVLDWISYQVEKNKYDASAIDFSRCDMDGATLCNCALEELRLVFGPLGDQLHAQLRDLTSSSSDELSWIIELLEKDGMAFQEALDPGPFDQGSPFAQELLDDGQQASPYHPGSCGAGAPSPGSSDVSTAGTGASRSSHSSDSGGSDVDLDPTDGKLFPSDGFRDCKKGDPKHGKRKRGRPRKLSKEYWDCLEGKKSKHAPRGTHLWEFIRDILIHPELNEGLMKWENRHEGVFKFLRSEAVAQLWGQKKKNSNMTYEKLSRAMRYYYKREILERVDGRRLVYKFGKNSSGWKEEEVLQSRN
# How it was run: as §1
# CRX = CRX (Homo sapiens, UniProt O43186 1-299); conditions: protein: recombinant; tags: N-terminal GST; dsDNA, one strand shown
# Chain of CRX (O43186 whole entry): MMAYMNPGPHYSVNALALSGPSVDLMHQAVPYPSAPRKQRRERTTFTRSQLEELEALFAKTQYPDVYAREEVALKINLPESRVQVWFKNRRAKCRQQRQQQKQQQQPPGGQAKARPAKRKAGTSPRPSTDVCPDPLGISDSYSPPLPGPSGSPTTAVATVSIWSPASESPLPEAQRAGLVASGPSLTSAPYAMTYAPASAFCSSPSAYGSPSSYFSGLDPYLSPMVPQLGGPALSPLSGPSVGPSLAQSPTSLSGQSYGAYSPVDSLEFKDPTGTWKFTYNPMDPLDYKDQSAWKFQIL
# How it was run: as §1
# ETV1 = ETV1 (Homo sapiens, UniProt P50549 1-477); conditions: protein: recombinant; tags: N-terminal GST; dsDNA, one strand shown
# Chain of ETV1 (P50549 whole entry): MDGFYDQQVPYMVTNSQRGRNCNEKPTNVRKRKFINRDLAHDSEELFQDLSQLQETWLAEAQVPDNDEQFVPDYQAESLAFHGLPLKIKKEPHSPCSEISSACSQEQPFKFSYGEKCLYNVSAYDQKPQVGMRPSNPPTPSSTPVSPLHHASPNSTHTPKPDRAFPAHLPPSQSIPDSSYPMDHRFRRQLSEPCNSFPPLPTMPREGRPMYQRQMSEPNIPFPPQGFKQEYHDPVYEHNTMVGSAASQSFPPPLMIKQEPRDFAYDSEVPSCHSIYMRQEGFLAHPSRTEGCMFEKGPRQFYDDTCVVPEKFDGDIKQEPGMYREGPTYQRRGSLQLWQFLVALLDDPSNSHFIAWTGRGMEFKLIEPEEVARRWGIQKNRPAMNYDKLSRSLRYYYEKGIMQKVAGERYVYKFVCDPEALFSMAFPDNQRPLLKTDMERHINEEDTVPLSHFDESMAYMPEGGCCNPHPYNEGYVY
# How it was run: as §1
sequence,measurement,setting,value
TAATGG,binding signal,FEV,"1.25 fold enrichment (6-mer frequency, TF over GST control)"
same,binding signal,ETV5,"1.35 fold enrichment (6-mer frequency, TF over GST control)"
same,binding signal,HSF1,"1.46 fold enrichment (6-mer frequency, TF over GST control)"
same,binding signal,SPIC,"1.34 fold enrichment (6-mer frequency, TF over GST control)"
same,binding signal,ELF4,"1.3 fold enrichment (6-mer frequency, TF over GST control)"
same,binding signal,ELK4,"1.3 fold enrichment (6-mer frequency, TF over GST control)"
same,binding signal,ETV2,"1.09 fold enrichment (6-mer frequency, TF over GST control)"
same,binding signal,ELF3,"1.31 fold enrichment (6-mer frequency, TF over GST control)"
same,binding signal,CRX,"1.64 fold enrichment (6-mer frequency, TF over GST control)"
same,binding signal,ETV1,"1.45 fold enrichment (6-mer frequency, TF over GST control)"
